In PubChem BioAssay (Tox21):
Inconclusive results are not listed. Entries that show only a call come without a potency. Active and inactive are the calls of the source. Unless noted, calls come from the whole dose curve; as a rule, active = well fitted curve in the direction sought with a large enough effect in the repeat runs; inconclusive = weak or mixed curves; inactive = no such curve, though single readings can be large; an effect the other way counts as inactive or inconclusive.

Molecular target: Androgen receptor (Homo sapiens) (UniProt P10275)
Experiment: qHTS assay to identify small molecule antagonists of the androgen receptor (AR) signaling pathway (AID 743035; active = well fitted inhibition curve with a large enough effect in the signal ratio in the repeat runs, not every such curve was filed as active; the % refers to the signal ratio; note: potency is the fitted concentration of half-maximal effect)
Details: HEK293 AR-UAS-bla, R1881-stimulated, beta-lactamase FRET, 16 h; series mostly up to 58.5 µM
Summary of the method: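 R1881 agonist challenge of a HEK293 UAS-beta-lactamase AR reporter line in the presence of compound (16 h, 37C); signal taken as FRET fluorescence after 2 h with LiveBLAzer B/G substrate at room temperature.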

Chain of Androgen receptor (Homo sapiens) (P10275 whole entry, looked up): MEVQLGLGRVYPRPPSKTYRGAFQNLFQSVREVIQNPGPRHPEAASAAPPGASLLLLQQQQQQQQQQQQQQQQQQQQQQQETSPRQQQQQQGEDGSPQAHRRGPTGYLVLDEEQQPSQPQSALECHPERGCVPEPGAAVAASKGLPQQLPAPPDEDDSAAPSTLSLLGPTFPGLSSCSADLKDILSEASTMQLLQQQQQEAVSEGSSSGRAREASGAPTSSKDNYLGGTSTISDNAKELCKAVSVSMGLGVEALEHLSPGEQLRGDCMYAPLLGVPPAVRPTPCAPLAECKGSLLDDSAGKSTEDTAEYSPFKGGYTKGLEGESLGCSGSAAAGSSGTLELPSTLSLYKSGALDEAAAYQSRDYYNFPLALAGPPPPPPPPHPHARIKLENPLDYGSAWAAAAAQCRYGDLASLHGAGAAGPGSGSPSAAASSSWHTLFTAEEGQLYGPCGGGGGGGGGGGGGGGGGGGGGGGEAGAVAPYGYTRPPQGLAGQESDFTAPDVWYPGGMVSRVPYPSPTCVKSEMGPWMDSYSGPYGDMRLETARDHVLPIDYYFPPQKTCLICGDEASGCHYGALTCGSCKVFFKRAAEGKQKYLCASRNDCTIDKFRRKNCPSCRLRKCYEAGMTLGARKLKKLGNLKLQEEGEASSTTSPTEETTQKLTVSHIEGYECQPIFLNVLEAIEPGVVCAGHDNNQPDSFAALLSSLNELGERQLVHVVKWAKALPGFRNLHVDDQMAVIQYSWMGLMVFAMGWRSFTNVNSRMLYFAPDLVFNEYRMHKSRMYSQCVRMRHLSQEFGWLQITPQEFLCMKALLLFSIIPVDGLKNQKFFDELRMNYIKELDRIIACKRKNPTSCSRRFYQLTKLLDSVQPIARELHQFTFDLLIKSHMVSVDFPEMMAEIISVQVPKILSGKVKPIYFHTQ

SMILES	Potency
CN(C)c1ccc(C2(c3ccc(N(C)C)cc3)OC(=O)c3cc(N(C)C)ccc32)cc1	inactive
C=C(C)C(=O)OCC[N+](C)(C)C	inactive
CC(C)(C)CC(C)(C)c1ccc(O)c(Cc2ccc(Cl)cc2Cl)c1	inactive
O=C(Oc1ccccc1)c1ccccc1C(=O)Oc1ccccc1	49 µM (active)

Molecular target: Androgen receptor (Homo sapiens) (UniProt P10275)
Experiment: qHTS assay to identify small molecule agonists of the androgen receptor (AR) signaling pathway (AID 743036; active = well fitted activation curve with a large enough effect in the signal ratio in the repeat runs, with a control signal flat, not every such curve was filed as active; the % refers to the signal ratio; note: potency is the fitted concentration of half-maximal effect)
Details: HEK293 AR-UAS-bla GripTite, beta-lactamase FRET ratio, 16 h; series mostly up to 62.4 µM
Summary of the method: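 AR-UAS-bla HEK293 cells, plated 4 h before dosing, were treated with compound for 16 h at 37C. beta-Lactamase reporter read after 2 h with LiveBLAzer B/G FRET substrate at room temperature.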

SMILES	Potency
C=C(C)C(=O)OCC[N+](C)(C)C	inactive
Oc1ccc2c(c1)-c1ccccc1C2	inactive
O=C1CCCc2c1cc1ccc3cccc4ccc2c1c34	14 µM (active)

Molecular target: Androgen receptor (Homo sapiens) (UniProt P10275)
Experiment: qHTS assay to identify small molecule agonists of the androgen receptor (AR) signaling pathway using the MDA cell line (AID 743040; note: nearly all actives have a fitted effect of over 20% in size)
Details: MDA-kb2 AR-luc cells, MMTV luciferase, 16 h; series mostly up to 70.3 µM
Summary of the method: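 Luciferase read-out, ONE-Glo, 30 min RT. Cells: MDA-kb2 AR-luc, MMTV promoter with AR and GR response elements. Compound exposure 16 h, 37C, 0% CO2, after 5 h pre-incubation. qHTS agonist mode.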

SMILES	Potency
O=C(NOCC1CC1)c1ccc(F)c(F)c1Nc1ccc(I)cc1Cl	inactive
CN(C)c1ccc(C2(c3ccc(N(C)C)cc3)OC(=O)c3cc(N(C)C)ccc32)cc1	inactive
C=C(C)C(=O)OCC[N+](C)(C)C	inactive
Oc1ccc2c(c1)-c1ccccc1C2	inactive
CC(C)C(C)(C)C(C)(C)C(C)(C)S	inactive
CC(C)=CCOc1ccc(/C=C/C(=O)c2ccc(OCC=C(C)C)cc2OCC(=O)O)cc1	inactive
O=C1CCCc2c1cc1ccc3cccc4ccc2c1c34	inactive
CC(C)(C)CC(C)(C)c1ccc(O)c(Cc2ccc(Cl)cc2Cl)c1	inactive
O=C(c1ccc(F)cc1)C1CCN(CCn2c(=O)[nH]c3ccccc3c2=O)CC1	inactive
O=C(Oc1ccccc1)c1ccccc1C(=O)Oc1ccccc1	inactive
O=C(c1ccc(O)cc1O)c1ccc(O)cc1O	inactive

Tested on: not listed separately
Experiment: qHTS assay to identify small molecule antagonists of the androgen receptor (AR) signaling pathway using the MDA cell line - cell viability counter screen (AID 743041; note: nearly all actives have a fitted effect of over 45% in size; note: potency is the fitted concentration of half-maximal effect)
Details: MDA-kb2 viability, CellTiter-Fluor, 16 h, cells co-treated with R1881 androgen agonist; series mostly up to 70.3 µM
Summary of the method: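 Cytotoxicity counter screen: MDA-kb2 AR-luc cells, compound + R1881, 16 h, 37C, 0% CO2; CellTiter-Fluor added at 15.5 h, fluorescence read after 30 min.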

SMILES	Potency
CN(C/C=C/C#CC(C)(C)C)Cc1cccc2ccccc12	inactive
O=c1cccccc1O	inactive
O=Cc1cc(O)ccc1Br	inactive
CC1=C(C(=O)OC(C)C)C(c2cccc([N+](=O)[O-])c2)C(C(=O)OC2CN(C(c3ccccc3)c3ccccc3)C2)=C(N)N1 (stereo unspecified)	inactive
C/C=C(\C)C(=O)OCc1ccccc1	inactive
CCOc1ccc2nc3cc(N)ccc3c(N)c2c1	inactive
CC(=O)SC[C@@H](Cc1ccccc1)C(=O)NCC(=O)OCc1ccccc1	inactive
O=C(NOCC1CC1)c1ccc(F)c(F)c1Nc1ccc(I)cc1Cl	inactive
CN(C)c1ccc(C2(c3ccc(N(C)C)cc3)OC(=O)c3cc(N(C)C)ccc32)cc1	inactive
Clc1ccc2n[nH]nc2c1	inactive
C=C(C)C(=O)OCC[N+](C)(C)C	inactive
Cc1c(C)c2c(c(C)c1OC(=O)CCC(=O)O)CC[C@@](C)(CCC[C@H](C)CCC[C@H](C)CCCC(C)C)O2	inactive
Oc1ccc2c(c1)-c1ccccc1C2	inactive
Cc1cc(C2CCCCC2)n(O)c(=O)c1	inactive
O=[N+]([O-])c1cc([N+](=O)[O-])c2ccc(S(=O)(=O)O)cc2c1O	27.1 µM (active)
CC(C)C(C)(C)C(C)(C)C(C)(C)S	inactive
CC(C)=CCOc1ccc(/C=C/C(=O)c2ccc(OCC=C(C)C)cc2OCC(=O)O)cc1	inactive
O=C1CCCc2c1cc1ccc3cccc4ccc2c1c34	inactive
CC(C)(C)CC(C)(C)c1ccc(O)c(Cc2ccc(Cl)cc2Cl)c1	inactive
NC(=O)NS(=O)(=O)c1ccc(N)cc1	inactive
CCC1OCC(COc2ccc(Oc3ccccc3)cc2)O1 (stereo unspecified)	inactive
OCCCCCCCCCCCCBr	inactive
O=C1CCCCCN1SSN1CCCCCC1=O	inactive
O=c1[nH]cnc2nc[nH]c12	inactive
CCC(Cl)C(Cl)C(Cl)CC(Cl)C(Cl)C(C)Cl (stereo unspecified)	inactive
CCCN(CCC)c1c([N+](=O)[O-])cc(C(F)(F)F)c(N)c1[N+](=O)[O-]	60.9 µM (active)
CO[Si](CCCNc1ccccc1)(OC)OC	inactive
O=C(Nc1ccc(Oc2ccc(Cl)cc2)c(Cl)c1)c1cc(I)cc(I)c1O	inactive
